# From PubChem BioAssay
# Glyco luc inh: N-linked glycosylation inhibition. 0.23% of 360,000 active. D54 ERlucT glycosylation luciferase reporter, 24 h; percent of 100 nM tunicamycin response. reporter increase, % at 12.5 µM;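 active = mean luciferase reporter signal, scaled so untreated is 0 and the glycosylation-blocking control 100, at or above a set limit in every replicate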;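 also: luciferase carries N-glycosylation sites so blocking glycosylation raises the light; 0% = median of neutral control wells and 100% = median of 100 nM tunicamycin wells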
# LMP1 NFkB inh: inhibitors of Epstein-Barr LMP1-induced NF-kappaB reporter. LMP1-induced NF-kappaB luciferase reporter cells, luminescence. inhibition, % at 12.5 µM. 0.69% of 350,000 active. AID 504558; in the data active = inhibition above about 41%;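 also: 0% = neutral control wells and 100% = reference inhibitor control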
# Env fusion inh: inhibitors of HIV Env-mediated cell fusion | HeLa-JRFL Env/CEM21 cell fusion, luciferase | inhibition, % at 12.3 µM | 1.1% of 360,000 active | AID 651610;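 active = mean replicate inhibition score of at least 50 and every replicate individually at or above 50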;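 also: 0% = plate neutral controls and 100% = maraviroc near 300 nM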
# NSD2 inh: inhibitors of human histone methyltransferase NSD2 | O96028 | NSD2 peptide methylation, AlphaScreen, 120 min | inhibition, % at 12.5 µM | 0.54% of 310,000 active; in the data active = inhibition above about 50%
# Target sequence (O96028 whole entry, looked up): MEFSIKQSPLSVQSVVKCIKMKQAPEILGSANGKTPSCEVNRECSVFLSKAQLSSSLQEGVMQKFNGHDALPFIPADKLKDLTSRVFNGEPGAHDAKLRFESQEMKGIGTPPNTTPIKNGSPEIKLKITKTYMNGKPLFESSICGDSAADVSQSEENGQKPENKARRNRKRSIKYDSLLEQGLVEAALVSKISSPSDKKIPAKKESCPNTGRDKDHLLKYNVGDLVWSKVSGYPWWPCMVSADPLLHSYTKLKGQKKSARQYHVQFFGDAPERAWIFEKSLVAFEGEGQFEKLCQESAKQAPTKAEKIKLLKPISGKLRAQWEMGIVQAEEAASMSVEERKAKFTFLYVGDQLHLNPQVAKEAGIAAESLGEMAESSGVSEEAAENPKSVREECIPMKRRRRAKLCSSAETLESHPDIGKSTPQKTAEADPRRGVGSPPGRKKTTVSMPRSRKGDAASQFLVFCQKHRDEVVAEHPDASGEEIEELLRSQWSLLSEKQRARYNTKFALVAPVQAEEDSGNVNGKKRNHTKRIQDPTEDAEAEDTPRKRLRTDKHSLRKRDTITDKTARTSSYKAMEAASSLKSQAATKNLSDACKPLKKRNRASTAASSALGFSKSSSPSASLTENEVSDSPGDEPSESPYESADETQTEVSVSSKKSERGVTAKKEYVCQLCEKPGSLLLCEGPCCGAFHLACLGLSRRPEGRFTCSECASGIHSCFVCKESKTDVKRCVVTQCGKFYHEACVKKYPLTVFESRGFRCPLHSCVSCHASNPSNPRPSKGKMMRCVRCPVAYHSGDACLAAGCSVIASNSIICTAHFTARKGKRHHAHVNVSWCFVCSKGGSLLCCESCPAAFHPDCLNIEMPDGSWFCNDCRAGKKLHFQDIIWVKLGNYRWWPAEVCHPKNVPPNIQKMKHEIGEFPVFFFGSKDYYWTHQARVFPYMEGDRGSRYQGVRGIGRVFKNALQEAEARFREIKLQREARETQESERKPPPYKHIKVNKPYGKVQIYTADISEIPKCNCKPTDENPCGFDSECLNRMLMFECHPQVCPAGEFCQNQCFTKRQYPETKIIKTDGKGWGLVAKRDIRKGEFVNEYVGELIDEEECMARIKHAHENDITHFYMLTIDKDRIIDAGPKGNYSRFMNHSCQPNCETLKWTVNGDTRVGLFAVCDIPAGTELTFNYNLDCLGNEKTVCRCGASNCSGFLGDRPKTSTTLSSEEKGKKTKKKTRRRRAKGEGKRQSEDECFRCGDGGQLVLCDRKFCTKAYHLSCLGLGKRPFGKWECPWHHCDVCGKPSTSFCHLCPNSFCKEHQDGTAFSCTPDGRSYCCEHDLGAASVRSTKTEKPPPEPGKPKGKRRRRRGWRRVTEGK
# PAX8 inh HTS: PAX8 transcriptional activity inhibition. 1.2% of 360,000 active. RMG-I TPO-luciferase reporter, SteadyGlo, 24 h. AID 652154. inhibition, % at 12.6 µM;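 active = mean replicate inhibition at least 60% with every replicate also reaching 60%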;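 also: luciferase light reporting Pax8 driven TPO promoter activity; plate controls were median of neutral control wells for no effect and mitoxantrone controls for full effect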
# Shn3 3UTR inh: Schnurri-3 reporter inhibition in Clone20 osteoblasts | Clone20 osteoblast Shn3 3'UTR firefly luciferase, 24 h | AID 588674 | inhibition, % at 12.5 µM | 0.52% of 360,000 active;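 active = mean inhibition of at least 75% with every replicate also reaching 75%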;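 also: 0% = median of neutral control wells and 100% = pilot-screen positive control compound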
# AlphaScreen art: AlphaScreen assay artifact in NSD2 counter-screen. AID 1053174. AlphaScreen artifact counterscreen, preloaded methylated H4 peptide. 9.4% of 1,500 active. shares compounds with NSD2 inh. AC35, µM (titrated, usually from 10 µM), for inactives: at the top dose activity change, negative = signal loss; call rule not given here
# * = called active by the depositor; / = not tested or not shown; [ ] = another dose, or the depositor's remark. This is a sample that favours compounds with a hit; in the whole collection about 2.8% have one here.
SMILES,Glyco luc inh,LMP1 NFkB inh,Env fusion inh,NSD2 inh,PAX8 inh HTS,Shn3 3UTR inh,AlphaScreen art
CCN(CC)CCCNC(=O)c1cc2c(Cl)nc3ccccc3c2s1,2,-24,-26,80*,3,10,-4%
CO[C@@H]1CN(C)C(=O)c2ccc(NC(C)=O)cc2OC[C@H](C)N(C(=O)C2CCCCC2)C[C@H]1C,/,/,/,/,-5,/,/
O=c1cc(OCc2ccccc2)cc[nH]1,3,1,9,82*,-8,-17,1%
O=C(CSc1nnc(-c2ccco2)n1-c1ccccc1)N1CCOCC1,0,-16,-17,4,/,3,/
C[C@H]1CN([C@@H](C)CO)S(=O)(=O)c2ccc(C#CC3(O)CCCC3)cc2O[C@@H]1CN(C)C(=O)Cc1ccccc1,/,/,-29[16.7 µM],/,/,/,/
O=C1C(Cl)=C(N2CCC(C(=O)O)CC2)C(=O)c2ccccc21,6,-6,/,102*,/,-8,2%
COc1cc(S(=O)(=O)N(Cc2cccs2)CC2CCCO2)ccc1-n1cnnn1 (stereo not drawn),0,-6,/,-2,/,12,/
Cc1cccnc1Nc1nc(-c2ccc(O)c(O)c2)cs1,-3,-15,/,51*,/,79,-10%
COc1ccccc1/C=C1/SC(=S)N(CCC(=O)Nc2cccnc2)C1=O,0,-4,-9,-6,12,13,/
CCNC(=O)/C=C1\NC(C)(C)Cc2c1ccc1ccccc21,2,3,/,2,/,-6,/
CCCC#Cc1ccc([C@@H]2[C@@H](CO)N3C(=O)CN(C(=O)NC4CCCC4)C[C@H]23)cc1,/,/,/,/,7,/,/
CCC(=O)N[C@@H]1CC[C@H](CC(=O)NCc2ccccc2OC)O[C@H]1CO,/,/,-48[16.7 µM],/,4,/,/
CCOC(=O)c1c(NC(=O)COC)sc2c1CCCC2,2,-11,-35,57*,-24,-20,0%
CNC(=O)COC(=O)/C=C/c1cccs1,0,-3,-3,79*,6,-1,-5%
C[C@@H](O)C#Cc1ccc([C@H]2[C@@H](CO)N3CCCCN(CC4CCOCC4)C[C@@H]23)cc1,/,/,/,/,8,/,/
CC(C)CNC(=O)c1cnn2c(C(F)(F)F)cc(C(F)(F)F)nc12,-1,/,3,54*,43,/,-7%
O=C(Cc1ccccc1)OC(COCc1ccccc1)C(=O)NCc1ccccc1 (stereo not drawn),/,/,-6[16.7 µM],/,3,/,/
CCCNC(=O)c1cc2c(c(-c3cccc(-c4cccc(F)c4)c3)n1)[C@@H](CCO)N([S@](=O)C(C)(C)C)C2,/,/,-5[16.7 µM],/,13,/,/
CC(Nc1ccc2ccccc2c1)C(=O)N/N=C/c1ccncc1 (stereo not drawn),6,3,-18,141*,26,3,-4%
C/C=C/c1cnc2c(c1)C(=O)N([C@@H](C)CO)C[C@H](C)[C@H](CN(C)S(=O)(=O)c1cn(C)cn1)O2,/,/,/,/,-10,/,/
C[C@H]1CN([C@@H](C)CO)C(=O)Cc2cc(NC(=O)Cc3ccccc3)ccc2O[C@H]1CN(C)C(=O)Nc1ccc2c(c1)OCO2,/,/,6[16.7 µM],/,-7,/,/
COc1ccc(C(=O)NN(C)c2nc(-c3ccccc3)nnc2C(F)(F)F)cc1,0,0,/,13,/,18,/
O=C(CCC(=O)Nc1ccc(F)cc1)N/N=C/c1cccc(Br)c1,2,-9,16,1,9,17,/
Cc1cc(C(=O)COC(=O)c2n[nH]c3ccccc23)c(C)n1C,-14,16,-109,71*,/,-23,-2%
CCN1/C(=C/C(C)=C/c2sc3ccccc3[n+]2CC)Sc2ccccc21,-17,-10,-13,112*,102*,88*,5.5µM*
SMILES,Glyco luc inh,LMP1 NFkB inh,Env fusion inh,NSD2 inh,PAX8 inh HTS,Shn3 3UTR inh,AlphaScreen art
O=C(NNC(=O)c1ccc(NC(=O)C2CC2)cc1)c1ccc(F)cc1,0,-1,2,52*,-17,-12,-5%
C[C@H]1CN([C@@H](C)CO)C(=O)c2cccc(NC(=O)C3CC3)c2O[C@@H]1CN(C)Cc1ccc(Cl)c(Cl)c1,/,/,-5[16.7 µM],/,/,/,/
Cc1[nH][nH]c(=O)c1C(c1ccc(-c2ccc(C(=O)O)cc2)o1)c1c(C)[nH][nH]c1=O,7,-5,-9,89*,-1,7,1%
CCN(CC)CCNc1nc(SC)nc2sc3c(c12)CCN(C)C3,-2,9,17,62*,10,1,-7%
COc1ccc(S(=O)(=O)NCc2ccc3c(c2)OCO3)cc1OC,1,4,11,55*,-2,-3,2%
CC(C)NC(=O)N(C)C[C@@H]1OCCCC[C@@H](C)Oc2ccc(NS(=O)(=O)c3ccc(Cl)cc3)cc2C(=O)N([C@@H](C)CO)C[C@@H]1C,/,/,0[16.7 µM],/,-10,/,/
O=[N+]([O-])c1ccccc1NC(=S)N/N=C/c1ccc(O)c(O)c1,-10,-33,-162,117*,-116,-10,1.8µM*
COc1ccc(NC(=O)N(C)C[C@@H]2OCCCC[C@@H](C)Oc3ccc(NC(=O)CCC(F)(F)F)cc3C(=O)N([C@H](C)CO)C[C@@H]2C)cc1,/,/,6[16.7 µM],/,-28,/,/
CCCCN(CC)CCNC(=O)c1ccc2c(Cl)c3c(nc2c1)CCC3,-8,-3,3,75*,-9,-24,-4%
COc1ccc(C(=O)OCC(=O)Nc2c(C)n(C)n(-c3ccccc3)c2=O)cc1,4,1,/,51*,3,-5,-2%
COc1cccc(NC(=O)N[C@H]2C=C[C@H](CC(=O)N3CCN(C)CC3)O[C@@H]2CO)c1,/,/,-53[16.7 µM],/,-12,/,/
COC(=O)c1ccccc1NC(=O)c1ccco1,1,3,/,-2,/,-3,/
COc1ccc(NC(=O)CSc2ccc(NC(C)=O)cc2)cc1S(=O)(=O)N1CCOCC1,2,1,7,-1,-5,5,/
C[C@@H]1CCCCO[C@@H](CN(C)Cc2ccc(C(F)(F)F)cc2)[C@@H](C)CN([C@H](C)CO)C(=O)c2cc(NS(=O)(=O)c3ccc(F)cc3)ccc2O1,/,/,2[16.7 µM],/,-2,/,/
CC1NC(=O)NC1CCCCCC(=O)Nc1ccc(F)cc1 (stereo not drawn),2,1,6,103*,-8,7,1.9µM*
C[C@@H]1CCCCO[C@@H](CN(C)S(=O)(=O)c2ccc(F)cc2)[C@@H](C)CN([C@@H](C)CO)C(=O)c2cc(NS(=O)(=O)c3ccc(Cl)cc3)ccc2O1,/,/,-50[16.7 µM],/,43,/,/
CC1CN(Cc2cc(=O)n3ccsc3n2)CC(C)O1 (stereo not drawn),2,7,/,62*,/,-16,1%
Cc1c(C(=O)NC(C)C)oc2c1-c1[nH]ncc1CC2,1,1,/,55*,/,2,-5%
Cn1c(=O)[nH]c(=O)c2c1nc(N/N=C/c1ccncc1)n2Cc1ccc(F)cc1,19,/,-15,62*,6,/,-2%
COc1ccc(/C=N\NC(=O)c2ccccc2Cl)cc1COc1c(F)c(F)c(F)c(F)c1F,-2,12,/,2,/,-11,/
